The campaign covered roughly 52,000 compounds. About 1,700 (3.3%) were called active. No stated cut-off is given here; in the data, active means survival mostly below about 52% (no sharp cut-off); inactive means mostly above about 56%. For the sample, actives were picked, then their nearest neighbours and some compounds at random.
Test system: Wild type
Test: growth inhibition of S. aureus wild type versus tarO mutant, primary screen, teichoic acid synthesis inhibitors, RN4220, OD600 (AID 463173)
Conditions: S. aureus RN4220 wild type/DeltatarO growth, OD600, 18 h, hits give low values, screened at 18.75 µg/mL (by protocol)

| SMILES | survival |
| --- | --- |
| Cc1ccc(CN2CCCn3nc(C(=O)NC(C)C)cc3C2=O)cc1 | -2% (active) |
| O=C(CCc1ccccc1)Nc1ccccc1 | 105% (inactive) |
| CCOC(=O)c1c(Oc2ccc(OC)cc2)nnc(-c2ccccc2)c1-c1ccccc1 | 91% (inactive) |
| COc1cccc(-n2c(=O)c3c(C)c(C(=O)N(C)C)sc3n(Cc3cccc(C)c3)c2=O)c1 | 10% (active) |
| Cn1c(COc2ccccc2Br)nc2ccccc21 | 106% (inactive) |
| Cc1ccc(CNC(=O)c2c[nH]n3c(=O)c(Cc4ccc(Cl)cc4)c(C)nc23)cc1 | -14% (active) |
| CCOC(=O)c1c(NC(C)=O)sc2c1CCC2 | 104% (inactive) |
| CN(C(=O)c1cc2c(Cl)nc3ccccc3c2s1)c1cccc(C(F)(F)F)c1 | 80% (inactive) |
| CC(=O)Nc1ccc(C2Nc3c(C)cc(C)cc3-c3cc(C)nn32)cc1 (configuration not stated) | 141% (inactive) |
| COc1ccccc1CCNC(=O)c1cccn1-c1nnc(N2CCCCC2)s1 | 87% (inactive) |
| CN(C(=O)CSc1nc2ccc(NC(=O)c3ccccc3)cc2s1)c1ccccc1 | 77% (inactive) |
| COc1ccc(C)cc1NC(=O)c1nnn(CC(=O)Nc2c(C)cccc2C)c1N | 74% (inactive) |
| C=Cc1ccc(Cn2c(C(=O)O)c(CNCCc3ccccc3)c3ccc(C)cc32)cc1 | 69% (inactive) |
| Cc1ccc(NC(=O)CN2C(=O)c3ccccc3Sc3ccc(C(=O)N4CCOCC4)cc32)c(Cl)c1 | -6% (active) |
| O=C(CSc1nnc(-c2ccncc2)n1-c1ccccc1)Nc1ccc(F)cc1 | 72% (inactive) |
| OCc1nc2ccccc2n1Cc1c(F)cccc1Cl | 98% (inactive) |
| CCOCCCNC(=O)C(c1ccc(OC)cc1)N(Cc1ccc2c(c1)OCO2)C(=O)c1ccc(NC(C)=O)cc1 (configuration not stated) | 69% (inactive) |
| COc1ccccc1C(=O)Nc1ccccc1C(=O)OCc1cc(=O)n2c(C)csc2n1 | 131% (inactive) |
| CCS(=O)(=O)c1ncc(Cl)c(C(=O)Nc2ccc(S(=O)(=O)N(C)c3ccccc3)cc2)n1 | 8% (active) |
| CCOc1ccc(-n2c(=O)c3c(C)c(C(=O)N(C)C)sc3n(CC(=O)Nc3c(C)cc(C)cc3C)c2=O)cc1 | 68% (inactive) |
| O=C(Cn1ncn2c(cc3sccc32)c1=O)NCCc1ccccc1 | 85% (inactive) |
| O=S(=O)(c1ccc2nc(Nc3cccc(F)c3)ccc2c1)N1CCCC1 | 75% (inactive) |
| CCOC(=O)Cc1c(C)nc2cc(-c3ccc(C(C)(C)C)cc3)nn2c1C | -2% (active) |

| SMILES | survival |
| --- | --- |
| CC(=O)Oc1cn(C(C)=O)c2ccccc12 | 84% (inactive) |
| Cc1nc2cc(NC(=O)Nc3ccccc3Cl)ccc2n1C | 109% (inactive) |
| Cc1ccc(Sc2c(C)nn(-c3ccccc3)c2OC(=O)CC(C)C)cc1 | 45% (inactive) |
| COc1ccc(C)cc1NC(=O)N(C(C)C)C1CCN(C(C)=O)CC1 | 85% (inactive) |
| COc1ccccc1CNS(=O)(=O)c1ccc(-c2cc(C(F)(F)F)on2)s1 | 73% (inactive) |
| CC(=O)c1cccc(NC(=O)c2cc(-c3ccc4c(c3)OCCO4)on2)c1 | 77% (inactive) |
| COc1cc(OC)c(Nc2c3c(nc4nc(-c5cccs5)nn24)CCCC3)cc1Cl | 85% (inactive) |
| CSc1cccc(-n2nnc(-c3nsc(NC(=O)c4cccs4)n3)c2C)c1 | 80% (inactive) |
| CCCCNC(=O)c1ccc(-c2nc(CS(=O)(=O)c3ccc(C)cc3)c(C)o2)cc1 | 83% (inactive) |
| Cc1ccccc1NC(=O)c1c(NC(=O)c2ccco2)sc2c1CCC(C(C)(C)C)C2 (configuration not stated) | 75% (inactive) |
| O=C(NCc1ccccc1Br)c1ccc2c(c1)nc1n2CCOC1 | -3% (active) |
| CCc1ccc(S(=O)(=O)NCc2nc3cccnc3n2Cc2ccccc2Cl)cc1 | 83% (inactive) |
| Cc1cc(C)cc(NC(=O)CSc2nc3c(cnn3-c3ccc(F)cc3)c(=O)[nH]2)c1 | 65% (inactive) |
| Cc1ccc(-n2ncc3c(N(CCO)Cc4ccccc4)ncnc32)cc1 | 0% (active) |
| Cc1ccc(NS(=O)(=O)c2cc3[nH]c(=O)c(=O)[nH]c3cc2C)cc1N(C)C | 81% (inactive) |
| Cc1ccc(Nc2nc3ccccc3c3nncn23)c(Cl)c1 | 132% (inactive) |
| Cc1ccc(NC(=O)CN2CCCN(Cc3ccccc3Cl)S2(=O)=O)c(C)c1 | -1% (active) |
| Cc1ccc2oc(-c3ccc(Cl)c(NC(=O)c4cc5ccccc5o4)c3)nc2c1 | 66% (inactive) |
| CCOC(=O)CNC(=O)CC(c1cc(OC)c(OC)c(OC)c1)N1Cc2ccccc2C1=O (configuration not stated) | 60% (inactive) |
| COc1ccc(NCc2nc3ccccc3n2CCOc2ccc(C)cc2)cc1 | -18% (active) |
| O=c1oc2ccc(Br)cc2cc1-c1nc(-c2ccccc2)no1 | 66% (inactive) |
| Cc1cc(=O)c2cc(C(=O)Nc3ccc(F)cc3)ccc2[nH]1 | 87% (inactive) |
| CCOC(=O)c1c(NC(=O)c2ccc(OC)cc2)sc2c1CCCCC2 | 7% (active) |

| SMILES | survival |
| --- | --- |
| CCc1ccc(NC(=O)N2CCN(C(=O)c3nsc4ccccc34)CC2)cc1 | 76% (inactive) |
| Cn1c(-c2ccc(NC(=O)c3ccccc3)cc2)n[nH]c1=S | 113% (inactive) |
| CCOc1ccc(CCNC(=O)C2CCN(Cc3nc(-c4ccccc4C)oc3C)CC2)cc1OCC | 81% (inactive) |
| CCc1nc2ccccc2n1CC(C)C(=O)O (configuration not stated) | 108% (inactive) |
| CCOC(=O)C1CCN(S(=O)(=O)c2cc3c4c(c2)C(C)C(=O)N4CCC3)CC1 (configuration not stated) | 88% (inactive) |
| COc1ccc(C(=O)/C=C/c2cn(CC(O)CN(CC(C)C)CC(C)C)c3ccccc23)cc1 (configuration not stated) | 44% (inactive) |
| Cc1ccc(NC(=O)Cc2coc3ccc(C(C)C)cc23)cc1Cl | 53% (inactive) |
| CCOc1ccc(NC(=O)C2CCCN(c3ccc(Sc4ccc(C)cc4)nn3)C2)cc1 (configuration not stated) | 16% (active) |
| Oc1c(C(Nc2ccccn2)c2ccccc2F)ccc2cccnc12 (configuration not stated) | 135% (inactive) |
| CCOC(=O)c1c(-c2ccccc2)csc1NC(=O)c1cc(-c2ccc(Cl)cc2)on1 | 85% (inactive) |
| COc1cc(C2c3c(-c4cc(C)ccc4O)n[nH]c3C(=O)N2Cc2ccco2)cc(OC)c1OC (configuration not stated) | 73% (inactive) |
| COc1cccc(N2CCN(c3ncnc4c3nc3n4CCCCC3)CC2)c1 | -3% (active) |
| COc1ccccc1CNC(=O)CSc1ncc2c(n1)-c1ccc(Cl)cc1N(Cc1ccccc1)S2(=O)=O | 0% (active) |
| COC(=O)c1ccc(CSc2nc3c([nH]c4ccccc43)c(=O)n2-c2cc(C)cc(C)c2)o1 | 0% (active) |
| CCN(CC)C(=O)Cn1c(=O)n(-c2ccc(Cl)cc2)c(=O)c2c3c(sc21)CCC3 | 73% (inactive) |
| COC(=O)/C=C1/C(=O)N(C(C)=O)c2ccccc21 | 108% (inactive) |
| O=S(=O)(c1ccccc1)c1nc(-c2cccs2)oc1N1CCCCC1 | 123% (inactive) |
| CCN(C(=O)c1cc2c(=O)oc3ccccc3c2s1)c1cccc(C(F)(F)F)c1 | 131% (inactive) |
| CCOC(=O)c1nc(Nc2ccc(OC)cc2)c2ccccc2n1 | 143% (inactive) |
| CCOC(=O)c1c(C)oc2nc(C)nc(Nc3ccc(C)c(Cl)c3)c12 | 80% (inactive) |
| CCOc1ccc(-n2c(SCC(=O)Nc3cc(C)on3)nc3c([nH]c4ccccc43)c2=O)cc1 | 69% (inactive) |
| Nc1ncc(S(=O)(=O)Nc2ccc(F)cc2F)cn1 | 82% (inactive) |
| CCOC(=O)c1cnc2ccc(C(=O)OC)cc2c1Nc1ccc(N2CCOCC2)cc1 | 115% (inactive) |

| SMILES | survival |
| --- | --- |
| CCc1ccc(NC(=O)c2ccc(F)c(S(=O)(=O)NC3CCCCCC3)c2)cc1 | -4% (active) |
| Cc1nn(CC(=O)NCc2ccccc2Cl)c(=O)c2nn(-c3ccccc3)c(C)c12 | 130% (inactive) |
| CC(C)c1ccc(NC(=O)CSC2=Nc3ccccc3C3=NC(CC(=O)NCc4ccc(F)cc4)C(=O)N23)cc1 (configuration not stated) | 73% (inactive) |
| CCOC(=O)c1[nH]c(C)c(CCC(=O)Nc2ccccc2OCC)c1C | 84% (inactive) |
| Cc1ccc(NC(=O)CN2C(=O)CSc3ccc(S(=O)(=O)N4CCCC4)cc32)c(C)c1 | 98% (inactive) |
| Cc1[nH]n2c(=O)cc(-c3ccc(Cl)cc3)nc2c1-c1ccccc1 | -17% (active) |
| Cc1ccc(-n2c(SCc3ccccc3F)nc3[nH]ncc3c2=O)cc1C | 80% (inactive) |
| COC(=O)c1ccccc1NC(=O)c1nc(-c2ccc(C)cc2)n2c1CCCCC2 | 86% (inactive) |
| CC(C)c1cc2cc(/C=C/C(=O)O)c(O)cc2o1 | 39% (inactive) |
| CC(=O)c1ccc(NC(=O)C2CCC(CNS(=O)(=O)c3cccs3)CC2)cc1 (configuration not stated) | 60% (inactive) |
| CCc1ccc(OCc2nc(-c3ccc(-n4cccc4)cc3)no2)cc1 | 104% (inactive) |
| CCSc1nc2sc3c(c2c(=O)n1-c1ccc(C)cc1)CCCC3 | 0% (active) |
| CCc1ccc(NC(=O)Cn2nnc(C(=O)NCc3ccc(C)cc3)c2N)cc1 | 69% (inactive) |
| CSc1ccccc1-c1nnc(NC(=O)c2ccc3c(c2)OCCO3)o1 | 123% (inactive) |
| Cc1cccn2c(=O)c(/C=C(\C#N)c3nc4ccccc4s3)c(Oc3ccc(Br)cc3)nc12 | 129% (inactive) |
| O=C(NCCc1ccc(Cl)cc1)c1nc(-c2cccc(F)c2)n2c1CCCCC2 | 140% (inactive) |
| O=C(CSCc1cnn(-c2ccccc2)c1-n1cccc1)NCc1cccc(Cl)c1 | 91% (inactive) |
| Cc1cccc(Cn2c(=O)n(CCc3ccccc3)c(=O)c3c(C)c(C)sc32)c1 | 90% (inactive) |
| O=C(CCC1N=C2c3ccccc3N=C(SCC(=O)Nc3ccccc3F)N2C1=O)NCc1ccccc1 (configuration not stated) | 76% (inactive) |
| COc1ccc(-c2nc3ccccc3o2)cc1NC(=O)c1ccc(OCC(C)C)cc1 | 55% (inactive) |
| Cc1ccc(Sc2c(C)nn(-c3ccccc3)c2OC(=O)C(C)(C)C)cc1 | -6% (active) |
| CCCOc1ccc(-c2nc(N3CCC(C)CC3)c3ccccc3n2)cc1 | -2% (active) |
| CCN(CC)S(=O)(=O)c1ccc(S(=O)(=O)NCc2ccc3c(c2)OCO3)cc1 | 108% (inactive) |
